NOD2 RIPK2 PPI – NOD2-RIPK2 protein interaction inhibition; AID 624267; 360,000 tested, 0.38% active; inhibition, % at 4.98 µM; CHO BLA complementation NOD2-RIPK2, CCF4 ratio; in the data active = inhibition above about 21%
Target sequence (O43353 whole entry, looked up): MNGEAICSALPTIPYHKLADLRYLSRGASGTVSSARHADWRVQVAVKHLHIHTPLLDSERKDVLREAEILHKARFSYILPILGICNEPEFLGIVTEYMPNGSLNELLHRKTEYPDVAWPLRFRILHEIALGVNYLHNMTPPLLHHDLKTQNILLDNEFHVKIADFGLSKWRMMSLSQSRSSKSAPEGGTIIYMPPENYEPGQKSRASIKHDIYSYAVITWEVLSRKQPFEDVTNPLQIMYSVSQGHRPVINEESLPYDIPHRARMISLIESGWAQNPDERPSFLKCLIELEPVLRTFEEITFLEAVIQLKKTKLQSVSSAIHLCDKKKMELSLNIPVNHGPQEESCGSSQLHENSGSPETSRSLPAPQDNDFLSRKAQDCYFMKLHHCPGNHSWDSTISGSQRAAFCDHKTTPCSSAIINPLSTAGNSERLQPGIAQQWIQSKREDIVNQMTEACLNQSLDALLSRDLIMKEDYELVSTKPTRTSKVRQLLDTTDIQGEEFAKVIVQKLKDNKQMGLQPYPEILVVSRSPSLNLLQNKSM
TLR9-MyD88 block – TLR9-MyD88 interaction inhibition; CHO BLA complementation TLR9-MyD88, CCF4 FRET ratio; inhibition, % at 4.98 µM; 340,000 tested, 0.21% active; AID 504734;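 active = inhibition above the mean over all tested compounds plus 3 SD, cut at about 21% in these data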
rCAG binder – r(CAG) repeat RNA binding | TO-PRO-1 dye displacement fluorescence | AID 651821 | inhibition, % at 3 µM | 370,000 tested, 1.3% active;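 active = inhibition above the plate cutoff, the mean of all test compounds on that plate plus 3 SD, cut at about 35% in these data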;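 note: higher means more dye released from RNA so lower well fluorescence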
TLR4-MyD88 BLA – inhibitors of human TLR4-MyD88 binding. O00206+Q99836. HeLa CL3-4 TLR4/MyD88 BLA complementation, FRET ratio. inhibition, % at 8.4 µM. 200,000 tested, 0.18% active. AID 861; in the data active = inhibition above about 25%
ABHD5 PLIN5 PPI – ABHD5-PLIN5 protein interaction inhibition | Split G. princeps luciferase complementation, luminescence, 4 h | Q00G26+Q8WTS1 | 360,000 tested, 0.78% active | inhibition, % at 4 µM;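 active = inhibition above the mean inhibition across every tested compound plus 3 SD, cut at about 22% in these data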
PRMT1 inh – PRMT1 (human) inhibition, primary screen; Q99873; recombinant PRMT1, activity-based probe fluorescence polarization; inhibition, % at 2.79 µM; 370,000 tested, 1.3% active; AID 652257;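 active = inhibition above about 21% made by adding two undisclosed values, limit read from the data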
TLR9-MyD88 cf – TLR9-MyD88 interaction inhibition, confirmation; AID 540250; shares compounds with TLR9-MyD88 block; 680 tested, 51% active; CHO TLR9/MyD88 BLA complementation, CCF4 FRET ratio; inhibition, % at 4.98 µM;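 active = mean inhibition across three repeats above about 21% taken from the earlier screen, limit read from the data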;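 note: blue over green emission ratio reports constitutive TLR9 MyD88 association via BLA complementation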
BLA nonselective – beta-lactamase reporter inhibition, counter-screen artifact. shares compounds with TLR9-MyD88 block. 680 tested, 7% active. CHO-BLA cells, CCF4 FRET ratio, BLA reporter. inhibition, % at 4.98 µM. AID 540251;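 active = mean inhibition above a 50% cutoff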;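 note: counterscreen of TLR9-MyD88 hits on CMV-driven BLA in CHO-K1 cells; higher means less blue over green ratio so more BLA blockade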
TLR9 CHO cytotox – counter-screen for TLR9-MyD88 inhibitors: cytotoxicity in CHO cells; 680 tested, 39% active; luminescence; inhibition, % at 4.98 µM; shares compounds with TLR9-MyD88 block; in the data active = inhibition above about 11%
Each line names hits and unclear results; the compound was inactive in the other large screens (follow-up assays come after a bar, where shown). A selection: hits, their analogues and other compounds. The true share with any hit is near 3.3%.

CCn1nc(NC(=O)c2cccnc2)c2cc3cccc(C)c3nc21	TLR9-MyD88 block 23 | TLR9-MyD88 cf inactive | BLA nonselective inactive | TLR9 CHO cytotox inactive
Cc1ccc(-c2csc3ncnc(NS(=O)(=O)c4ccc(Cl)cc4)c23)cc1	none
Cc1ccsc1C1C=C(c2cccc(Br)c2)Nc2ncnn21 (configuration not stated)	TLR9-MyD88 block 28 (no result: rCAG binder, PRMT1 inh) | TLR9-MyD88 cf inactive | BLA nonselective inactive | TLR9 CHO cytotox inactive
COC(=O)c1sc(NC(=O)C2CCCO2)c(C(=O)OC)c1C (configuration not stated)	none
C#CCOCCOCCOCCNc1nc(N2CCN(C(=O)CCCCCCCCCCNC(=O)[C@H](CCCCN)n3cc(C[C@@H](C)CC)nn3)CC2)nc(N2CCN(C(=O)CCCCCCCCCCNC(=O)[C@H](CCCCN)n3cc(C[C@@H](C)CC)nn3)CC2)n1	NOD2 RIPK2 PPI 35, TLR9-MyD88 block 52, ABHD5 PLIN5 PPI 58 (no result: rCAG binder, TLR4-MyD88 BLA, PRMT1 inh) | TLR9-MyD88 cf 29 | BLA nonselective inactive | TLR9 CHO cytotox 43
COc1ccccc1C(=O)Nc1onc(C)c1C#N	TLR9-MyD88 block 22 | TLR9-MyD88 cf inactive | BLA nonselective inactive | TLR9 CHO cytotox inactive
CCOC(=O)CNS(=O)(=O)c1ccc2c3c(cccc13)C(=O)N2CC	none
Cc1cccc(NC(=O)c2c(O)c3ccccc3n(C)c2=O)c1	none (no result: TLR4-MyD88 BLA)
CCn1nc(NC(=O)c2ccncc2)c2cc3cccc(C)c3nc21	none
COc1ccc(S(=O)(=O)N2CCC(NC(=O)C3CCCCC3)CC2)cc1	TLR9-MyD88 block 21 (no result: TLR4-MyD88 BLA) | TLR9-MyD88 cf inactive | BLA nonselective inactive | TLR9 CHO cytotox inactive
CC(C)NC(=S)N/N=C/c1cc(Br)ccc1O	TLR9-MyD88 block 21 | TLR9-MyD88 cf inactive | BLA nonselective inactive | TLR9 CHO cytotox inactive
O=C(c1ccccc1)[C@H]1[C@H](c2ccccc2)[C@@]2(N=C(c3ccccc3)OC2=O)C2c3ccccc3C=NN21 (some centres not stated)	none (no result: NOD2 RIPK2 PPI, TLR9-MyD88 block, rCAG binder, ABHD5 PLIN5 PPI, PRMT1 inh)
CS(=O)(=O)c1ncc(Cl)c(C(=O)Nc2ccc(N3CCOCC3)cc2)n1	NOD2 RIPK2 PPI 47, TLR9-MyD88 block 43, ABHD5 PLIN5 PPI 60 (no result: rCAG binder, PRMT1 inh) | TLR9-MyD88 cf 47 | BLA nonselective inactive | TLR9 CHO cytotox 95
C=CCn1c(SCc2c(C)noc2C)nc2sc3c(c2c1=O)CCCC3	none
CC(C)C[C@@H](CN1CCCC1CN1C(=S)NC[C@@H]1Cc1ccc(O)cc1)N1C[C@H](Cc2ccc(O)cc2)N(CCc2ccccc2)C1=S (some centres not stated)	none (no result: TLR4-MyD88 BLA)
CC1(C(=O)NS(=O)(=O)c2ccc3c(c2)CCO3)CCN1C(=O)CCc1ccc(Cl)cc1Cl (configuration not stated)	none (no result: TLR9-MyD88 block, TLR4-MyD88 BLA)
Fc1cccc(/C=N/Nc2ccc(Cl)nn2)c1	TLR9-MyD88 block 23 (no result: TLR4-MyD88 BLA) | TLR9-MyD88 cf inactive | BLA nonselective inactive | TLR9 CHO cytotox inactive
COc1ccccc1NC(=O)c1cccc2c(Br)cccc12	none (no result: TLR4-MyD88 BLA)
O=c1[nH]cnc2c1C(c1ccccc1)c1c(nc[nH]c1=O)O2	none (no result: TLR4-MyD88 BLA)
CCN(C(=O)COC(=O)c1cccc(S(=O)(=O)NCc2ccccc2)c1)c1ccccc1	TLR9-MyD88 block 22 (no result: TLR4-MyD88 BLA) | TLR9-MyD88 cf inactive | BLA nonselective inactive | TLR9 CHO cytotox inactive
CC(C)(C)c1ccc(S(=O)(=O)NC(=O)C2(C)CCN2C(=O)C2CC2)cc1 (configuration not stated)	none (no result: TLR9-MyD88 block, TLR4-MyD88 BLA)
COc1ccc(C(=O)/C=C/c2ccc(O)cc2)c2c1CC(O)C(C)(C)O2 (configuration not stated)	TLR9-MyD88 block 23 (no result: TLR4-MyD88 BLA) | TLR9-MyD88 cf inactive | BLA nonselective inactive | TLR9 CHO cytotox inactive
CSCCC(C(=O)OCC(=O)c1ccc(C)c(C)c1)N1C(=O)c2cc(Cl)c(Cl)cc2C1=O (configuration not stated)	TLR9-MyD88 block 22 | TLR9-MyD88 cf inactive | BLA nonselective inactive | TLR9 CHO cytotox inactive
Nc1nnnn1/N=C/c1cc(Cl)cc(Cl)c1O	TLR9-MyD88 block 23 (no result: TLR4-MyD88 BLA) | TLR9-MyD88 cf 24 | BLA nonselective inactive | TLR9 CHO cytotox inactive
CC(=O)OCC1OC(OC(C)=O)C(NC(=O)c2cccnc2)C(OC(C)=O)C1OC(C)=O (configuration not stated)	none
O=C1NN(c2cccc(Br)c2)C(=O)/C1=C/c1ccc(-c2cc([N+](=O)[O-])ccc2O)o1	none (no result: rCAG binder, TLR4-MyD88 BLA, PRMT1 inh)
COc1cccc(C2=CC(c3ccc(OC)c(OC)c3OC)n3nnnc3N2)c1 (configuration not stated)	TLR9-MyD88 block 22 | TLR9-MyD88 cf inactive | BLA nonselective inactive | TLR9 CHO cytotox inactive
O=C(CSc1nncs1)Nc1nccs1	TLR9-MyD88 block 26 (no result: TLR4-MyD88 BLA) | TLR9-MyD88 cf inactive | BLA nonselective inactive | TLR9 CHO cytotox inactive
COc1cccc(Nc2nc(-c3ccccc3O)nc3ccccc23)c1	none (no result: TLR4-MyD88 BLA)
O=C(COC(=O)c1ccc2c(c1[N+](=O)[O-])C(=O)c1ccccc1C2=O)NC1CC1	TLR9-MyD88 block 25 | TLR9-MyD88 cf inactive | BLA nonselective inactive | TLR9 CHO cytotox 19
COc1cccc(NC(=S)NC(=O)c2cccnc2)c1	none (no result: TLR4-MyD88 BLA)
Cc1ccc(S(=O)(=O)N2[C@@H](c3ccc(Cl)c(Cl)c3)C(C(=O)O)=C[C@H]2C(C)(C)C)cc1	none (no result: rCAG binder, TLR4-MyD88 BLA, PRMT1 inh)
O=[N+]([O-])c1ccc(C=CC=Cc2ccccc2)cc1	TLR9-MyD88 block 25 (no result: TLR4-MyD88 BLA) | TLR9-MyD88 cf inactive | BLA nonselective inactive | TLR9 CHO cytotox inactive
Cc1cc(C)c2cc(CN(Cc3ccc4c(c3)OCO4)Cc3nnnn3Cc3ccco3)c(=O)[nH]c2c1	none
COC(=O)c1ccccc1NS(=O)(=O)c1ccc2c3c(cccc13)C(=O)N2	none
O=C(O)CCCN1C(=O)C2C3C=CC(C2C1=O)C1C(=O)N(CCCC(=O)O)C(=O)C31 (configuration not stated)	none (no result: TLR4-MyD88 BLA)
Nc1nnnn1/N=C/c1cc(Cl)ccc1O	TLR9-MyD88 block 28 (no result: TLR4-MyD88 BLA) | TLR9-MyD88 cf inactive | BLA nonselective inactive | TLR9 CHO cytotox inactive
CC(=O)Nc1ccc(S(=O)(=O)N(C)CC(=O)N(C)Cc2sccc2C)cc1	none (no result: TLR4-MyD88 BLA)
CCc1cccc(NC(=O)CSCc2nc3sc(C)c(C)c3c(=O)[nH]2)c1	none (no result: TLR4-MyD88 BLA)
CCOC(=O)Cn1cc(CN2CCS(=O)(=O)N(Cc3ccc(C)cc3)C(C(=O)OC)C2)nn1 (configuration not stated)	none (no result: NOD2 RIPK2 PPI, TLR9-MyD88 block, TLR4-MyD88 BLA, ABHD5 PLIN5 PPI)
CCn1c(COc2ccccc2)nnc1SCC(=O)Nc1ccc(N2CCOCC2)cc1	none (no result: TLR4-MyD88 BLA)
COc1ccc2c(c1)CNC2CS(=O)(=O)NCc1ccc(F)cc1 (configuration not stated)	none (no result: NOD2 RIPK2 PPI, TLR9-MyD88 block, TLR4-MyD88 BLA, ABHD5 PLIN5 PPI)
CCN1CCN(Cc2c(O)ccc3c2O/C(=C\c2ccc(C)cc2)C3=O)CC1	TLR9-MyD88 block 21 | TLR9-MyD88 cf inactive | BLA nonselective inactive | TLR9 CHO cytotox inactive
CC(C)(C)C(=O)NC(=S)NNC(=O)c1sc2ccccc2c1Cl	TLR9-MyD88 block 30 (no result: rCAG binder, PRMT1 inh) | TLR9-MyD88 cf inactive | BLA nonselective inactive | TLR9 CHO cytotox 47
Nc1cccc2c1C(=O)N(C(=O)c1ccc(Cl)c(S(=O)(=O)N3CCCCCC3)c1)C2=O	TLR9-MyD88 block 28 | TLR9-MyD88 cf inactive | BLA nonselective inactive | TLR9 CHO cytotox inactive

Bioassay records deposited in PubChem BioAssay by The Scripps Research Institute Molecular Screening Center.
